The whole screen tested about 60,000 compounds, of which about 210 (0.35%) were called active.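 Rule for the calls: active = inhibition above the screen-wide mean inhibition plus 3 SD (cut at about 18% in these data); inactive = the rest.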 Many of the other results were omitted from the sample, so actives are more common in it than they were.

Chain of Rho-associated protein kinase 2 (Homo sapiens) (O75116 whole entry, looked up): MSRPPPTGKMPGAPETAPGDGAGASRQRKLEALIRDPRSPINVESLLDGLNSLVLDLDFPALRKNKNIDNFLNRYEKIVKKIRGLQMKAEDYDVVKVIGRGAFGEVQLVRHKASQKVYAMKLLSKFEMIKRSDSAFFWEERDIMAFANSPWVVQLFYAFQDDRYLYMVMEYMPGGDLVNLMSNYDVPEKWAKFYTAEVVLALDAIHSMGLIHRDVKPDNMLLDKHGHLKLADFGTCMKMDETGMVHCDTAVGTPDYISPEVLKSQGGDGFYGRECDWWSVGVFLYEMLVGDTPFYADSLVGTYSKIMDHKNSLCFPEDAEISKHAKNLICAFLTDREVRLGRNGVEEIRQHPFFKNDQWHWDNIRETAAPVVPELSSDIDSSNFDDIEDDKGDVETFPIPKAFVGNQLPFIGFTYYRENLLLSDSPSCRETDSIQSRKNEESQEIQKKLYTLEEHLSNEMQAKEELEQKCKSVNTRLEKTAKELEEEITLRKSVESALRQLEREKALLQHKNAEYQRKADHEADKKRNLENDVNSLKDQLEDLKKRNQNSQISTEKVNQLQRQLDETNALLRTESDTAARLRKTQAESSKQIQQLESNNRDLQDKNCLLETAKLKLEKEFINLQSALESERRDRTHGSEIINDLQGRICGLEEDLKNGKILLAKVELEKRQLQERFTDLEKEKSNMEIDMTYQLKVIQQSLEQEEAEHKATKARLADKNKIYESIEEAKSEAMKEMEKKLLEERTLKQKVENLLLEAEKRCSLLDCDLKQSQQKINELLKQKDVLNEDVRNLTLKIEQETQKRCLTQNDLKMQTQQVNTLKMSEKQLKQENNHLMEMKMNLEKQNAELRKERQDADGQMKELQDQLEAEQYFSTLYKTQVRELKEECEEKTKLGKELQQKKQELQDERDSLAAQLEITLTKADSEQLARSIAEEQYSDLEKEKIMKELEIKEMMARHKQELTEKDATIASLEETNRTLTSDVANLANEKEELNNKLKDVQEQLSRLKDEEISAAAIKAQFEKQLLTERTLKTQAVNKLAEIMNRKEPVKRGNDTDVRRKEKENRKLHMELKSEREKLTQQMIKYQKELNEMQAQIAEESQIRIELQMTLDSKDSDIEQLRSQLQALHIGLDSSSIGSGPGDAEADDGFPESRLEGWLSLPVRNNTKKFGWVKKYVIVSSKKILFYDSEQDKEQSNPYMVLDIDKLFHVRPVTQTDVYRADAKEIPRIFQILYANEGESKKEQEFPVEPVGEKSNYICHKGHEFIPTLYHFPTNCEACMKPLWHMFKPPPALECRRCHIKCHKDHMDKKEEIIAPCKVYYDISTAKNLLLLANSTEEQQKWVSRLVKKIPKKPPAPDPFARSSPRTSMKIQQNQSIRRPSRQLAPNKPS

The experiment concerns the target Rho-associated protein kinase 2 (Homo sapiens) (UniProt O75116). Kind of experiment: inhibitors of human ROCK2 kinase, primary screen, biochemical, high-throughput, luminescence (AID 604).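 Note: plate controls were DMSO wells for no effect and Y-27632 control wells after no-enzyme background subtraction for full effect.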 Particulars: purified ROCK2, Kinase-Glo ATP depletion luminescence; at 6 µM; stronger effect = higher value.
On to `CC(=O)N1CSCC1C(=O)O` (stereo unspecified), for which the inhibition was 2.3% (inactive).
With `COc1ccccc1NC1=NC2(CCCC2)N=C(N)N1`, the inhibition was -2% (inactive).
The value for `CCOC(=O)CC1=CC(=O)Nc2ccccc2N1` was 7.2% (inactive); that for `O=P(c1ccc2c(c1)OCCO2)(N1CCOCC1)N1CCOCC1` was -3.2% (inactive).
The value for `CCOCCCNC(=O)c1c[nH]c2cc(C)ccc2c1=O` was -0.3% (inactive).
On to `C=CCn1c(C)cc(C(=O)CN2C(=O)c3ccccc3C2=O)c1C`, for which the inhibition is 2.5% (inactive).
The value for `CCCOc1ccc(N2CC(C(=O)Nc3ccccn3)CC2=O)cc1` (stereo unspecified) was 2.5% (inactive); that for `Nn1c(SCC(=O)NC(=O)NC2CCCC2)nnc1-c1ccccc1F` was 12.5% (inactive).
Under `O=C1CC(N2CCN(C(c3ccccc3)c3ccccc3)CC2)C(=O)N1` (stereo unspecified) stands 5.5% (inactive); under `COc1cccc(N(CC(=O)NC2CCCC2)C(=O)Cn2nnc(-c3ccc(C)cc3)n2)c1`, -2% (inactive); under `O=C(CSc1nnc2scc(-c3ccc(F)cc3)n12)NCc1ccco1`, 2.1% (inactive).
On to `CN(C)Cc1c(O)ccc2occ(C(O)c3ccccc3)c12` (stereo unspecified), for which the inhibition is 2% (inactive).
Under `Cn1c(=O)c2c(n(Cc3ccccc3)c1=O)NC(=O)C2CC(=O)N1CCc2ccccc2C1` (stereo unspecified) stands 6.4% (inactive).
The value for `COc1ccc(C(=O)Nc2c(N)nc(SCC(=O)N3CCC(C)CC3)[nH]c2=O)cc1OC` was 1.5% (inactive); that for `CCOC(=O)NC(C(F)(F)F)(C(F)(F)F)P(=O)(c1ccccc1)c1ccccc1` was 3.9% (inactive); that for `CS(=O)(=O)c1ccc2nc(NC(=O)C3CCCCC3)sc2c1` was 6.5% (inactive).
Turning to `CCn1c(SCC(=O)Nc2cc(C)c(Cl)cc2OC)nnc1-c1ccco1`, the inhibition was 3.2% (inactive).
The value for `O=C(CSc1nnc(-c2ccco2)n1Cc1ccccc1)NC(=O)NCc1ccco1` was 5.5% (inactive).
Take `CCCCN(C)C(=O)c1ccc2c(c1)N(CC)C(=O)c1ccccc1S2(=O)=O`: the inhibition was -4.8% (inactive).
Under `COCCN1C(=O)c2oc3c(C)cc(C)cc3c(=O)c2C1c1cccc(O)c1` (stereo unspecified) stands -3% (inactive); under `CCc1ccc2oc(-c3ccc(N)cc3)nc2c1`, 4.1% (inactive).
Take `O=C(Nc1ccccc1F)c1cc(S(=O)(=O)N2CCCCC2)cs1`: the inhibition is 9.5% (inactive).
Under `CCCC(=O)N1CCc2[nH]c3ccccc3c2C1` stands 14.9% (inactive); under `CNC(=O)C1CC(=O)N(Cc2ccc3c(c2)OCO3)C(=Nc2ccc(F)cc2)S1` (stereo unspecified), -7.4% (inactive).
With `O=C(NCCCN1CCN(Cc2ccccc2)CC1)C1CCN(S(=O)(=O)N2CCCC2)CC1`, the inhibition is 2.6% (inactive).
The value for `CCCC(=O)Nc1ccc2c(c1)nc1n2CCSC1` was -0.6% (inactive).
The value for `CCN(CC(=O)NCc1cccs1)c1nnnn1-c1ccccc1` was -4.6% (inactive).
Under `O=CN1CCN(C2CC(=O)N(c3ccc4c(c3)OCO4)C2=O)CC1` (stereo unspecified) stands 7% (inactive).
Turning to `CC(C(=O)N1CCOCC1)N1c2cccc3cccc(c23)S1(=O)=O` (stereo unspecified), the inhibition was 11.3% (inactive).
Take `Cc1noc(C)c1S(=O)(=O)N1CCCC(C(=O)Nc2nccs2)C1` (stereo unspecified): the inhibition was 3.5% (inactive).
`CS(=O)(=O)N(Cc1nc2sc3c(c2c(=O)[nH]1)CCCC3)C1CCCCC1`: the inhibition was -12.6% (inactive).
`Cc1noc(COc2ccccc2OCC(O)CNC(C)(C)C)n1` (stereo unspecified): the inhibition is 1.2% (inactive).
The value for `CCc1c(C)nc(N2CCN(Cc3ccccc3)CC2)[nH]c1=O` was -0.6% (inactive); that for `Cc1noc(C)c1C(=O)Nc1ccccn1` was 8.1% (inactive).
Under `COC(=O)C(C)n1cnc2c(nnn2-c2cccc(Cl)c2)c1=O` (stereo unspecified) stands 7.7% (inactive); under `CCCOC(=O)c1cc2ccccc2oc1=O`, 0.3% (inactive); under `Cc1cn(C2C=CC(CO)O2)c(=O)[nH]c1=O` (stereo unspecified), 6.1% (inactive).
The value for `Cc1cc(N=CC2=C(O)CCCC2=O)no1` was 4.3% (inactive); that for `COc1cccc(-c2nn(C)c3sc(C(=O)N4CCN(c5ccccc5)CC4)cc23)c1` was 6.1% (inactive); that for `CCOC(=O)N1CCC(NC(=O)Cn2cc3c(n2)CCCCC3)CC1` was 9% (inactive).
As to `Cc1ccc(C2c3c(oc4ccc(C)cc4c3=O)C(=O)N2CCCN2CCOCC2)cc1` (stereo unspecified), the inhibition was -2.1% (inactive).
The value for `CCOc1cc(S(=O)(=O)NCc2ccc3c(c2)OCO3)ccc1F` was 0.8% (inactive).
Regarding `O=C1C=C(NCCNc2c(F)c(F)c(CO)c(F)c2F)CCC1`, the inhibition was 1.5% (inactive).
Under `O=C(C1=C(O)C(=O)N(c2ncccn2)C1c1cccs1)c1ccco1` (stereo unspecified) stands -11.1% (inactive); under `CCOc1ccccc1NC(=O)CCc1ccc(C)o1`, 0.9% (inactive); under `Cc1nonc1OCCn1nnnc1N`, 4% (inactive).
Under `COc1ccc(Cc2nnc(NS(=O)(=O)Cc3ccccc3)s2)cc1` stands -0.2% (inactive).
Turning to `CCCc1nc(SCC(=O)Nc2ccccc2OC)c2c(=O)n(C)c(=O)n(C)c2n1`, the inhibition is 1.6% (inactive).
The value for `CN1C(=O)c2ccc(NC(=O)c3c(F)c(F)c(F)c(F)c3F)cc2C1=O` was 9.3% (inactive).
Take `CCN(CC)C(=O)CSc1nnc(-c2ccc(S(=O)(=O)NCc3ccccc3Cl)cc2)o1`: the inhibition is 1.9% (inactive).
The value for `CC1CCC(NS(=O)(=O)c2ccc3c(c2)n(C)c(=O)c(=O)n3C)CC1` (stereo unspecified) was 3.2% (inactive); that for `Cc1c(C(=O)N2CC(C)OC(C)C2)sc2nc(-c3ccccc3)cn12` (stereo unspecified) was 8.6% (inactive).
Take `COc1ccc(OC)c(NC(=O)CN2CCN(C(=O)c3ccco3)CC2)c1`: the inhibition is 0.1% (inactive).
On to `C(=C\c1ccccc1)/CSc1nnc(-c2cccnc2)n1Cc1ccco1`, for which the inhibition is 5% (inactive).
Under `O=c1c(-c2ccc3c(c2)OCCO3)c(C(F)(F)F)oc2cc(O)cc(O)c12` stands -3.1% (inactive).
Under `C[C@H](NC(=O)NCCc1ccccc1)C(=O)O` stands 4.7% (inactive); under `Cc1cc(Nc2ccccc2)n(CCC#N)n1`, 4.6% (inactive); under `CCC(Sc1nncn1C)C(=O)Nc1nnc(-c2ccc(Cl)cc2)s1` (stereo unspecified), 3.6% (inactive).
The value for `CCOC(=O)C1(c2ccccc2)NC(c2ccc(N(C)C)cc2)C2C(=O)N(C)C(=O)C21` (stereo unspecified) was 5.3% (inactive).
For `COc1ccc(CCNC(=O)CCCCn2c(=O)[nH]c3ccccc3c2=O)cc1OC`, the inhibition is 4.9% (inactive).
Under `CCSc1nc(=S)n(CC)c(C)c1C(C)=O` stands 0.9% (inactive); under `CC(C)OC(=O)C(C#N)c1nc2ccccc2nc1N1CCN(Cc2ccc3c(c2)OCO3)CC1` (stereo unspecified), 3.1% (inactive); under `O=[n+]1c2c(n([O-])c3cc(Br)ccc31)CCC2`, -5% (inactive).
As to `CC(=O)Cc1nsc(NC(=O)c2ccc(COc3ccc(C)cc3)o2)n1`, the inhibition is 2.4% (inactive).
Regarding `CCc1nnc(NC(=O)CCC(=O)O)s1`, the inhibition was -4.5% (inactive).
The value for `Cc1ccccc1CSCC(=O)NC(=O)NC(C)(C)C` was 4.6% (inactive); that for `COc1ccc(C2CC(c3ccc(C)cc3)Nc3nc(N)nn32)cc1` (stereo unspecified) was -2.6% (inactive); that for `CCCCC(=O)Nc1ccc2c(c1)OCCO2` was -1.9% (inactive).
For `O=C(Nc1ccn(Cc2ccc(F)cc2)n1)c1ccncc1`, the inhibition was 18.1% (inactive).
In the case of `C=CCn1c(=S)[nH]c2nc3c(cc2c1=O)COC(C)(C)C3`, the inhibition was 8% (inactive).
The value for `COc1cc2c(cc1NC(=O)CN1CCN(S(=O)(=O)c3ccc(F)cc3)CC1)oc1ccccc12` was 3.5% (inactive).
Consider `O=C(OCC(=O)N1CCCC1)c1ccco1`, for which the inhibition was 3.5% (inactive).
Regarding `CC(=O)Nc1nonc1-c1nc2ccccc2n1Cc1ccccn1`, the inhibition was 2.3% (inactive).
For `CC(C)NS(=O)(=O)c1ccc(CCC(=O)N2CCOCC2)cc1`, the inhibition was 1.3% (inactive).
With `Cc1nn(Cc2ccc(Cl)c(Cl)c2)c(C)c1NC(=O)c1cc(C2CC2)on1`, the inhibition was -8.2% (inactive).
The value for `Cc1nn(-c2ccccc2)c(C)c1C(=O)OCC(=O)NC(=O)NC1CCCCC1` was 1.4% (inactive); that for `Cc1c(NC(=O)C(C)OC(=O)c2cc3c4ccccc4n(C)c3s2)c(=O)n(-c2ccccc2)n1C` (stereo unspecified) was 5.5% (inactive).
As for `CCCCCC(=O)Nc1ccc2oc(-c3ccncc3)nc2c1`, the inhibition was 22.3% (active).
The value for `CCC1(C)N(O)C(C)(C)C(c2ccc(OC)cc2)=[N+]1[O-]` (stereo unspecified) was 2.5% (inactive).
`Cc1ccc(S(=O)(=O)c2nc(NCCCn3ccnc3)sc2Cl)cc1`: the inhibition is 1.7% (inactive).
Under `CCOC(=O)CSc1nnc(-c2cccc(Br)c2)o1` stands 2.1% (inactive); under `Cc1cc(C)nc(SCc2ccccc2C#N)n1`, 6% (inactive).
As to `O=C(Nc1nc(-c2ccc3c(c2)OCO3)cs1)c1ccncc1`, the inhibition was -1.2% (inactive).
On to `CC(C)Cc1ccc(S(=O)(=O)N2CCN(C(=O)c3ccco3)CC2)cc1`, for which the inhibition was 8% (inactive).
Turning to `OCCNCCCCOc1ccccc1F`, the inhibition was 5.9% (inactive).
Under `CCCOC(=O)Cc1c(O)c2ccccc2[nH]c1=O` stands 1.5% (inactive); under `O=C(CSc1ncccn1)NCCc1ccccc1`, 6.2% (inactive); under `Cc1occc1C(=O)N1CCCc2ccccc21`, 1% (inactive).
Under `O=C(O)CCSc1nnc(-c2ccccc2)n1-c1ccccc1` stands 2.5% (inactive); under `COc1ccc(N=Cc2c(O)[nH]c3ccccc23)cc1OC`, 36.8% (active).
Under `COc1ccc(N2CC(C)Cn3c2nc2c3c(=O)n(Cc3ccccc3F)c(=O)n2C)c(OC)c1` (stereo unspecified) stands -0.2% (inactive).
Regarding `O=C(CC1Oc2ccccc2NC1=O)NCCCN1CCN(Cc2ccccc2)CC1` (stereo unspecified), the inhibition is 0.1% (inactive).
`Cc1cc(NC(=O)CSCc2nc(-c3cccc(Cl)c3)oc2C)no1`: the inhibition is 3.5% (inactive).
With `Cc1ccccc1-c1nc(CS(=O)(=O)CC(=O)N2CCc3ccccc3C2)c(C)o1`, the inhibition is -0.8% (inactive).
On to `COc1ccc(OC)c2sc(NC(=O)C3COc4ccccc4O3)nc12` (stereo unspecified), for which the inhibition was -3.1% (inactive).
Take `Cc1noc(C)c1COC(=O)Cn1c(C)nc2ccccc21`: the inhibition is 5.1% (inactive).
Under `Cc1oc(CC(C)C)c(CN2CCCC2)c1C(=O)O` stands 0.9% (inactive); under `O=C(CN1CCOCC1)Nc1cc(Cl)ccc1Cl`, 2.5% (inactive); under `NC(=O)C1CCN(C2OC(=O)c3ccccc32)CC1` (stereo unspecified), 7.4% (inactive).
Under `O=C(c1ccc(S(=O)(=O)N2CCOCC2)cc1)N1CCN(c2ccccc2)CC1` stands 2.3% (inactive).
Under `Cc1cc(NC(=O)CCC(=O)N(c2cccc(F)c2)C(C(=O)NC2CCCC2)c2ccncc2)no1` (stereo unspecified) stands 4% (inactive).

Usually inhibition stands for the drop in the measured response relative to a control, in per cent.
